Results: PubChem BioAssay AID434970 (Sanford-Burnham Center for Chemical Genomics, 2010)
Screen size: about 11,000 compounds; about 310 (2.8%) were called active. No stated cut-off is given here; in the data, active means activity change below about -85%; inactive means the rest. The list comes from a sample in which actives are over-represented; it also holds similar structures and randomly drawn compounds.

System: intestinal alkaline phosphatase [Mus musculus]
Assay: mouse intestinal phosphatase enzyme activation – biochemical, luminescence, single concentration, confirmation (AID 434970)
Settings: purified mouse IAP, CDP-Star luminescence, 30 min, at 10 µM; activation factor: measured here: IAP activation factor, stronger effect = higher value; activity change, negative = activation: stronger effect = lower value

Structure (SMILES) | activation factor | activity change, negative = activation
COc1cc(/C=N/NC(N)=O)cc(Br)c1OCc1ccccc1C | 0.961 | 3.9% (inactive)
Cc1ccccc1C(=O)/C=C1\NC(=O)CS1 | 1.05 | -5.35% (inactive)
C#CCOCCOCCOCCNc1nc(N2CCN(C(=O)[C@H](Cc3cc4ccccc4[nH]3)n3cc([C@@H](N)CC(C)C)nn3)CC2)nc(N2CCN(C(=O)[C@H](Cc3cc4ccccc4[nH]3)n3cc([C@@H](N)CC(C)C)nn3)CC2)n1 | 1.61 | -60.9% (inactive)
CCOC(=O)c1ccc(NC(=O)Nc2ccc(F)cc2)cc1 | 1.67 | -66.6% (inactive)
CCOC(=O)C1C(=O)NC(N2CCCCC2)=NC1C(C)C (centres undefined) | 0.936 | 6.4% (inactive)
CC(C)(C)N(C(=O)Cn1nnc(-c2ccc(F)cc2)n1)C(C(=O)NC1CCCC1)c1ccncc1 (centres undefined) | 0.935 | 6.5% (inactive)
O=C(CN1CCN(S(=O)(=O)c2ccc(Cl)cc2)CC1)NC(=O)NC1CCCCC1 | 0.929 | 7.05% (inactive)
CCC1(COC(=O)Nc2cccc(Cl)c2)COC1 | 1.16 | -16.4% (inactive)
C#CCOCCOCCOCCNc1nc(N2CCN(C(=O)CCCCCCCCCCNC(=O)[C@H](CCCCN)n3cc(C)nn3)CC2)nc(N2CCN(C(=O)CCCCCCCCCCNC(=O)[C@H](CCCN=C(N)N)n3cc(C[C@@H](C)CC)nn3)CC2)n1 | 3.95 | -295% (active)
CCOCCCNC(=O)c1ccccc1SCC | 1.04 | -4% (inactive)
O=C(NCCCCc1ccccc1)NC[C@@H]1CC[C@@H](Cc2ccc(-c3ccccc3)cc2)O1 | 4.44 | -344% (active)
COc1cc(NC(=O)NCC2CCN(Cc3ccccc3F)CC2)cc(OC)c1 | 2.67 | -167% (active)
COc1ccc(C)cc1NC(=O)C1C2C=CC(C2)C1C(=O)O (centres undefined) | 0.955 | 4.55% (inactive)
CCCCN1CC[C@@H]2C=CC[C@H](C(=O)OC)[C@@H]2C1=O | 0.952 | 4.85% (inactive)
Cc1onc(-c2ccccc2Cl)c1C(=O)OCC(=O)N1CCCc2ccccc21 | 1.02 | -2.05% (inactive)
COc1ccc(C(c2nnnn2CS(=O)(=O)c2ccc(C)cc2)N2CCN(c3ncccn3)CC2)cc1 (centres undefined) | 0.922 | 7.75% (inactive)
O=C1c2cccc3c(N4CCCCC4)ccc(c23)C(=O)N1CCO | 1.18 | -17.9% (inactive)
C[C@H](CO)N1C[C@H](C)[C@@H](CN(C)S(=O)(=O)c2ccc(F)cc2)Oc2ccc(NC(=O)Nc3ccccc3)cc2C1=O | 1.91 | -91.2% (inactive)
